Screening results from PubChem.
HP1b chromo inh: HTS for Inhibitors of HP1-beta Chromodomain Interactions with Methylated Histone Tails. Potency, µM (series often up to 114 µM), usual class: inhibitors. AlphaScreen HP1-beta / biotin-H3K9me3 peptide binding. Chromobox protein homolog 1 (Homo sapiens), P83916. hit rate 0.56% among 390,000; note: nearly all actives have a fitted effect of over 70% in size
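AlphaScreen: HP1-beta (50 nM) preformed 30 min with biotin-H3(1-18)K9me3 peptide (50 nM) in PBS pH 7.4, 0.01% Tween-20. Compound added for 30 min at RT, then streptavidin donor/nickel chelate acceptor beads (10 ug/mL) for 30 min.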
BAZ2B inh: qHTS Assay for Inhibitors of BAZ2B; Bromodomain adjacent to zinc finger domain protein 2B (Homo sapiens), Q9UIF8; AlphaScreen BAZ2B-H3K14Ac peptide displacement; Potency, µM (titrated, usually from 114 µM), hits mostly inhibitors; hit rate 4.4% among 360,000; AID 504333, 2011; note: nearly all actives have a fitted effect of over 60% in size
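Complex of BAZ2B and biotin-H3K14Ac (50 nM apiece) forms over 30 min at RT, then faces library compounds up to 110 uM for another 30 min; AlphaScreen beads added, 20 min dark incubation, luminescence read.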
Six1-Eya2 inh: qHTS Assay for Inhibitors of the Six1/Eya2 Interaction | hit rate 0.56% among 360,000 | activity change, % (concentration not given with the values) | Homeobox protein SIX1 (Homo sapiens) + Protein phosphatase EYA2 (Homo sapiens), … | AlphaScreen GST-Six1/His-Eya2 binding, biochemical; stronger effect = lower value; in the data active = activity change below about -65%; inconclusive = mostly about -30% to -63%
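Six1/Eya2 binding was read as AlphaScreen signal after compounds were pinned into GST-Six1 plus His-tagged Eya2 (5X stock 250/500 nM) in pH 8.0 Tris/NaCl/TCEP buffer, beads added, then incubated 1 h, 37 C, dark.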
CtBP-E1A blk: qHTS Assay for Inhibitors of the CtBP/E1A Interaction; AlphaScreen GST-E1A/His-CtBP binding, 1536-well; stronger effect = lower value; activity change, % (test concentration not listed); hit rate 0.49% among 340,000; CtBP / adenovirus E1A interaction (AlphaScreen); in the data active = activity change below about -65%; inconclusive = mostly about -30% to -63%
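AlphaScreen with 125 nM GST-E1A and 125 nM His-CtBP (5X stocks) in Tris pH 8.0, 300 mM NaCl, BSA, Tween 20, TCEP. Compounds preincubated 2 h at 37 deg C, then glutathione donor/nickel acceptor beads added for 1 h at 37 deg C in dark.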
G9a inh: qHTS Assay for Inhibitors of Histone Lysine Methyltransferase G9a. Histone-lysine N-methyltransferase EHMT2 (Homo sapiens), Q96KQ7. G9a H3K9 monomethylation, AlphaScreen, 2 h. Potency, µM (series often up to 102 µM), hits mostly inhibitors. hit rate 8.8% among 350,000. AID 504332, 2011; note: nearly all actives have a fitted effect of over 75% in size
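Chemiluminescent proximity detection of H3K9 monomethylation, read after 10 min bead incubation in the dark. Reaction: 20 nM G9a, 500 nM biotin-H3K9 peptide, 20 uM SAM cofactor, 2 h, room temperature, following 15 min enzyme-compound preincubation.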
JMJD2A Tudor: qHTS Assay for Inhibitors of JMJD2A-Tudor Domain; Lysine-specific demethylase 4A (Homo sapiens), O75164; AlphaScreen JMJD2A-Tudor / H3K4me3 peptide binding; Potency, µM (series often up to 114 µM), most hits filed as inhibitors; hit rate 4.4% among 390,000; note: nearly all actives have a fitted effect of over 50% in size
Numbers stand for hits; i = inactive; ? = inconclusive; nt = no result given; [ ] = dose if it differs, or a comment. In the library only some 10% were active in any assay of this set; here they are far more common. Unless noted, calls come from the whole dose curve; as a rule, active = well fitted inhibition curve with a large enough effect; inconclusive = small, poorly fitted or top-dose-only effect; inactive = no such curve, though single readings can be large or run the other way.

SMILES	HP1b chromo inh	BAZ2B inh	Six1-Eya2 inh	CtBP-E1A blk	G9a inh	JMJD2A Tudor
CNC(=O)c1ccc(NC(=O)COc2ccc(-c3nn(C)c(=O)c4ccccc34)cc2)cc1	i	i	nt	nt	i	i
CCOC(=O)C1CCCN(C(=O)Cn2ncc3c([nH]c4ccc(C)cc43)c2=O)C1 (centres undefined)	i	i	i	i	i	i
c1ccc(-c2ccccc2OCCn2cncn2)cc1	i	i	i	i	?	i
Cc1cc2c(s1)c1cnn(Cc3cccc(Cl)c3F)c(=O)c1n2C	nt	nt	nt	nt	nt	i
COc1ccc(S(=O)(=O)Oc2cccc(C(=S)N3CCOCC3)c2)cc1	i	i	i	i	i	i
COc1ccc(NC(=O)CN(C)C(=O)c2ccc(-c3ccccc3Cl)o2)cc1	i	i	i	i	40µM	i
NC(C(=O)O)[C@H](O)C(=O)O (some centres undefined)	nt	nt	nt	nt	i	nt
COc1ccc(NC(=O)CSc2nncn2C)cc1	i	i	i	i	i[2.33 µM]	i
COc1ccc(CN2CCCC(C(=O)N3CCCC3)C2)c(OC)c1 (centres undefined)	50µM	50µM	i	i	i	0.89µM
CCn1c(=O)n(CC)c2cc(N3CCCC3)c(NC(=O)c3ccc(F)cc3)cc21	i	?	i	i	45µM	i
O=C(COC(=O)c1ccc(S(=O)(=O)NCc2ccco2)cc1)Nc1ccccc1	i	i	i	i	?	i
CC(C)C[C@@H](CN)NC(=O)c1nc[nH]c1C(=O)N[C@@H](Cc1c[nH]c2ccccc12)C(=O)CNC[C@H](C)NC(=O)c1nc[nH]c1C(=O)N[C@@H](CC(=O)O)C(=O)O	i	nt	i	i	nt	56µM
C#CCOCCOCCOCCNc1nc(N2CCN(C(=O)Cn3cc(CCCN=C(N)N)nn3)CC2)nc(N2CCN(C(=O)[C@H](C)n3cc(CCCN=C(N)N)nn3)CC2)n1	i	?	i	nt	56µM	i
CC(=O)NCCC(=O)Nc1cc(S(=O)(=O)N2CCCCC2)ccc1N1CCN(C)CC1	i	i	i	i	50µM	?
CC1CCN(S(=O)(=O)c2ccc3c(c2)C(Cl)(Cl)C(=O)N3)CC1	nt	nt	i	i	nt	nt
CCOc1cc(N2CCOCC2)c(OCC)cc1NC(=O)CSc1ncn[nH]1	i	i	i	i	45µM	i
O=[N+]([O-])c1ccc(O)c(CN2CCCCCC2)c1	i	i	i	nt	i[0.501 µM]	i
CCOC(=O)[C@]12CCCC=C1N(CCC1=CCCCC1)C(=O)[C@H](CC(=O)NCc1ccccc1)C2	nt	nt	i	i	nt	nt
CC(=O)N1CCC2(CC1)C(C#N)=C(N)Oc1c2sc2nc(C)cc(C)c12	i	i	i	i	11µM	i
C=CCn1c(SCC(=O)c2cccs2)nnc1-c1cccc(OC)c1	i	i	i	i	?	89.1µM
C#C[C@@]1(O)CC[C@@H]2[C@H]3CCC4=C/C(=N\O)CC[C@H]4[C@@H]3CC[C@]21CC	nt	nt	nt	nt	i[12.7 µM]	nt
Cc1ccc(-n2ncc3c(N4CCCCCC4)ncnc32)cc1	i	i	nt	nt	i	i
CCOC(=O)c1ccc(-n2c(CC)nc3ccccc3c2=O)cc1	nt	i	nt	nt	i	nt
Cc1ccc(C2NCCS2)cc1 (centres undefined)	i	i	i	?	45µM	i
CC(=O)c1cccc(N=Nc2c(C)[nH]c3ccccc23)c1	i	35µM	i	i	10µM	?
SMILES	HP1b chromo inh	BAZ2B inh	Six1-Eya2 inh	CtBP-E1A blk	G9a inh	JMJD2A Tudor
Cc1ccc(Cl)c(OCCCCN(C)Cc2ccccc2)c1	i	i	i	i	10µM	2.8µM
O=C(C1CC1)N1CCc2cc(Br)cc(S(=O)(=O)NCc3ccccn3)c21	i	i	i	i	i[12.7 µM]	2.82µM
Cc1c(C)c2c(c(C)c1OC(=O)c1cccnc1)CC[C@@](C)(CCC[C@H](C)CCC[C@H](C)CCCC(C)C)O2	nt	nt	nt	nt	i	nt
O=C(CN1CCN(S(=O)(=O)c2ccc(Cl)cc2)CC1)Nc1ccc(N2CCOCC2)cc1	i	i	i	i	56µM	i
Cn1c(SCc2ccccc2Cl)nc(=O)c2c1NC(=O)CC2c1cc(F)ccc1F (centres undefined)	i	i	nt	nt	i	i
Cc1nc2c(sc(=S)n2Cc2ccco2)c(=O)n1CC(=O)Nc1cc(F)ccc1F	i	i	i	nt	i	i
Cc1ccc(Nc2nc(N)nc(CN3CCN(C(=O)c4ccco4)CC3)n2)cc1Cl	i	i	i	i	50µM	?
COc1cc2c(cc1OC)C(c1ccccc1O)N(C1CC(=O)N(c3ccccc3)C1=O)CC2 (centres undefined)	i	i	i	i	8.91µM	i
Cc1ccc(-n2c(COc3cccc(C)c3)n[nH]c2=S)cc1	i	i	i	i	4.5µM	i
Brc1cccc(C2Nc3cccc4cccc(c34)N2)c1	i	?	i	i	35µM	i
CC(C)Cn1c(/C=N/Nc2nc3ccccc3[nH]2)nc2ccccc21	i	?	i	i	i	i
O=C(N/N=C/c1cc2c3c(c1O)CCCN3CCC2)c1ccccc1O	i	32µM	-90	-66	?	45µM
Cc1ccc(C)c(NC(=O)CCCn2nc(C)c3sc4ccccc4c3c2=O)c1	i	i	nt	nt	i	i
CCCCC(c1nnnn1C1CCCC1)N1CCN(C(=O)c2ccco2)CC1 (centres undefined)	i	79.4µM	i	i	i[12.7 µM]	i
CCC(=O)C(C#N)(c1ccc(OC)c(OC)c1)C(C)C (centres undefined)	i	i	i	nt	i[0.501 µM]	i
O=C(Nc1nnc(SCc2cccnc2)s1)C1CC(=O)N(c2ccccc2)C1 (centres undefined)	i	i	i	i	?	i
COc1ccc(N2CCN(CC(O)COc3ccc([N+](=O)[O-])cc3)CC2)cc1 (centres undefined)	i	i	i	i	?	?
N#Cc1nc(COc2ccccc2Cl)oc1N1CCCC1	?	13µM	i	i	7.9µM	?
CC(OC(=O)CCC1CCCC1)C(=O)Nc1ccccc1[N+](=O)[O-] (centres undefined)	?	?	?	i	?	?
COc1ccccc1CNc1ncnc2cc(OC)c(OC)cc12	i	i	i	nt	31.6µM	i
Nc1nonc1-c1nc2ccccc2n1CC(=O)N/N=C/c1ccc(-c2cccc(C(=O)O)c2)o1	50µM	20µM	?	i	7.9µM	40µM
COc1ccc(-c2nc3ccc(Br)cn3c2Cc2ccccc2)cc1OC	nt	nt	i	i	nt	nt
Cc1ccc(-c2cc(C(=O)N3CCN(S(=O)(=O)c4ccc(Br)s4)CC3)[nH]n2)cc1C	i	i	nt	nt	i	i
Cc1cc(C)c(OCC(=O)NCC2CCCO2)c(C)c1 (centres undefined)	i	i	i	i	i	i
CCCOP(=O)(c1ccc(N(C)C)cc1)C(O)c1ccc(N(C)C)cc1 (centres undefined)	i	i	i	i	0.71µM	8.9µM
CS(=O)(=O)c1ccc(S(=O)CC(=O)OCc2ccccc2)c([N+](=O)[O-])c1 (centres undefined)	i	i	i	i	10µM	i
O=C(Nc1ccc(F)cc1F)c1cc(-c2ccccc2O)no1	i	i	nt	nt	i	i
CCOCCCn1c(C)nc2c[n+](CC(=O)c3ccc4ccccc4c3)cc(Br)c21	i	i	i	i	?	i
NC(c1ccccc1)c1csc(Nc2ccc(C(=O)NCCO)cc2)n1 (centres undefined)	nt	nt	i	i	nt	nt
